{"source": "PubChem BioAssay (EPA / NIEHS)", "note": "Calls of active or inactive are those of the source. The calls were made as follows: active = hit-call score of the fitted dose curve at least 0.9, where 1 is the maximum; inactive = score below 0.9."}
{"read-out": "Cytochrome P450 (CYP1A1), CYP1A1 (gene 1543)", "experiment": "LTEA_HepaRG_CYP1A1: Life Technologies and Expression Analysis (LTEA) Assay for Cytochrome P450 (CYP1A1) using HepaRG (AID 2283454)", "details": "mRNA level, 48 h; actives raise or lower the signal", "method": "LTEA_HepaRG is a cell based, multiplexed-readout assay that uses HepaRG, a human liver cell line, with measurements taken at 48 hours after chemical dosing on a 96-well plate.LTEA_HepaRG_CYP1A1 is one of 102 assay component(s) measured in the LTEA HepaRG cell culture assay. It is a marker of NR mediated metabolism.Data from the assay component LTEA_HepaRG_CYP1A1 was analyzed into 1 endpoint. This assay endpoint, LTEA_HepaRG_CYP1A1, was analyzed with bidirectional fitting relative to DMSO as the negative control and baseline of activity. Using a type of inducible reporter, measures of mRNA induction for gain or loss-of-signal activity can be used to understand regulation of transcription factor activity. To generalize the intended target to other relatable targets, this assay endpoint is annotated to the cyp intended target family, where the subfamily is xenobiotic metabolism.\nA total of 1060 chemcials from the ToxCast library were tested in eight-point concentration-response experiments. Cell culture and cytotoxicity assays were conducted at Thermo Fisher Scientific's Custom Services facility (Madison, WI). A single lot of human HepaRG cells (Thermo Fisher Scientific, Frederick, MD) was used for the cell culture experiments. 96-well format collagen type I coated plates of human HepaRG cells were prepared using established methods. Briefly, cryopreserved HepaRG cells were thawed, plated at a density of approximately 100,000 cells/well in HepaRG Thaw, Plate, and General Purpose media (HPRG770, Thermo Fisher Scientific), and incubated for 48 hours. 0.5% DMSO was selected as vehicle control to balance the requisite need of DMSO in HepaRG cultures to maintain differentiation (for example, baseline metabolism, proportions of hepatocytes vs. cholangiocytes), while enabling further hepatic receptor pathway activation (for example, PXR and CAR) in response to chemical exposure. 48 hours after plating, the culture medium was replaced with HepaRG Serum-Free Incudtion Media. Cells were exposed to each test chemical in duplicate and maintained in CO2 incubators for another 48 hours. Chemical plates were thawed to room temperature and 200x concentrations of treatment groups were prepared. 8-point conentration-reponse curves were made with the highest exposure at 100 uM, followed by half-log dilutions, all in 0.5% DMSO. Each test plate contained variouse controls, induction positive controls (1mM phenobarbital), cytotoxicity positive controls ([…] aflatoxin B1), vehicle controls (0.5% DMSO), and total lysis controls (0.5% DMSO). Cell morphology images were taken using an Essen IncuCyte FLR automated microscope, with six 96-well plates imaged in about 24 minutes. Images were captured and exported and JPEG files. Spent culture media was transfered to black-well plates for the LDH assay, and remaining media was sorted at -80 C for later use. Cells were treated with RLT buffer and frozen until shipped for gene expression analysis. Total RNA was isolated from the cell suspension in 75 uL of Buffer RLT (Qiagen, Germantown, MD 20874) by Quintiles/Expression Analysis (Durham, NC) using a custom isolation procedure. Total RNA from each plate well was transferred to a preamplification plate. Fluidigm's 96.96 Dynamic ArrayTM (Fluidigm, Amsterdam, the Netherlands) technology was used for gene expression analyses by quantitative reverse transcription polymerase chain reaction (qRT-PCR, performed by Quintiles/Expression Analysis, Durham, NC)89. Standard TaqManTM Assays (Applied Biosystems/ThermoFisher Scientific, Foster City, CA) were used to assess the expression of 93 genes selected based on their selectivity and sensitivity to important hepatic receptors known to be modulated by environmental chemicals; importance in human hepatocyte functionality; and hepatotoxicity. […]"}
{"smiles": "O=C(O)C1C2CCC(O2)C1C(=O)O", "note": "(stereo not given)", "AC50": "82.6 µM (active)"}
{"smiles": "C1=Cc2cccc3cccc1c23", "AC50": "20.9 µM (active)"}
{"smiles": "c1ccc(C2CO2)cc1", "note": "(stereo not given)", "outcome": "inactive"}
{"smiles": "CCCCCCCCn1sccc1=O", "AC50": "32.8 µM (active)"}
{"smiles": "Clc1ccc(C(c2ccc(Cl)cc2)C(Cl)Cl)cc1", "AC50": "29.5 µM (active)"}
{"smiles": "CC(O)CCO", "note": "(stereo not given)", "outcome": "inactive"}
{"smiles": "O=P(OCCCl)(OCCCl)OCCCl", "AC50": "76 µM (active)"}
{"smiles": "Cc1cc(N=Nc2ccccc2C)ccc1N", "AC50": "1.05 µM (active)"}
{"smiles": "CCCCC(CC)COC(=O)c1ccc(C(=O)OCC(CC)CCCC)c(C(=O)OCC(CC)CCCC)c1", "note": "(stereo not given)", "AC50": "50 µM (active)"}
{"smiles": "OCCOCCO", "outcome": "inactive"}
{"smiles": "Oc1ccccc1Cl", "outcome": "inactive"}
{"smiles": "CC(C)(C)OOC(=O)c1ccccc1", "AC50": "83.2 µM (active)"}
{"smiles": "[As]#[In]", "outcome": "inactive"}
{"smiles": "CC(C)COC(=O)c1ccccc1C(=O)OCC(C)C", "AC50": "59.1 µM (active)"}
{"smiles": "CN(C)c1ccccc1", "AC50": "63.3 µM (active)"}
{"smiles": "Nc1ccc([N+](=O)[O-])cc1", "AC50": "50 µM (active)"}
{"smiles": "CCN(CC)N=O", "AC50": "76.5 µM (active)"}
{"smiles": "Nc1cc(Cl)cc(C(=O)O)c1Cl", "AC50": "63.4 µM (active)"}
{"smiles": "C[N+](C)(C)CC1CO1", "note": "(stereo not given)", "AC50": "50 µM (active)"}
{"smiles": "Oc1ccc2ccc3cccc4ccc1c2c34", "AC50": "27.5 µM (active)"}
{"smiles": "[O-][Cl+]O", "outcome": "inactive"}
{"smiles": "CCN(CC)CCO", "outcome": "inactive"}
{"smiles": "COP(=S)(OC)SCN1C(=O)c2ccccc2C1=O", "AC50": "30.9 µM (active)"}
{"smiles": "COC(=O)Nc1nc2ccccc2[nH]1", "AC50": "24.7 µM (active)"}
{"smiles": "c1ccc(N=Nc2ccccc2)cc1", "AC50": "36.6 µM (active)"}
{"smiles": "CCCCCCCCCCCCCN1CC(C)OC(C)C1", "note": "(stereo not given)", "AC50": "50 µM (active)"}
{"smiles": "Nc1ccc(N=Nc2ccccc2)cc1", "AC50": "35.8 µM (active)"}
{"smiles": "Cc1cccc(N)c1N", "AC50": "6.92 µM (active)"}
{"smiles": "O=C(Oc1ccc(Br)cc1)N1CCN2CCC1CC2", "AC50": "65.1 µM (active)"}
{"smiles": "CN(C)c1ccc(C(=O)c2ccc(N(C)C)cc2)cc1", "AC50": "14.6 µM (active)"}
{"smiles": "CN(C)C(=O)Nc1ccc(Cl)cc1", "AC50": "38 µM (active)"}
{"smiles": "CCC12COCN1COC2", "AC50": "50 µM (active)"}
{"smiles": "Cc1ccc(N)c(N)c1", "AC50": "40.2 µM (active)"}
{"smiles": "ClC1=C(Cl)[C@]2(Cl)[C@H]3[C@H]([C@@H]4C=C[C@H]3C4)[C@@]1(Cl)C2(Cl)Cl", "AC50": "38.3 µM (active)"}
{"smiles": "c1ccc2c(c1)oc1ccccc12", "AC50": "50 µM (active)"}
{"smiles": "Clc1ccc(C(c2ccc(Cl)cc2)C(Cl)(Cl)Cl)cc1", "AC50": "9.54 µM (active)"}
{"smiles": "CC(C)(C)OOC(C)(C)CCC(C)(C)OOC(C)(C)C", "AC50": "64.2 µM (active)"}
{"smiles": "OCCCl", "outcome": "inactive"}
{"smiles": "CC(C)(C)C(O)(CCc1ccc(Cl)cc1)Cn1cncn1", "note": "(stereo not given)", "AC50": "6.47 µM (active)"}
{"smiles": "O=[N+]([O-])C(Br)(CO)CO", "AC50": "50 µM (active)"}
